Assay results taken from PubChem BioAssay.
Activity calls are given as the source filed them.

Columns and labels:
[1] = small molecules captured by biotinylated probe aFSTL3 – biochemical, small-molecule microarray, fluorescence 635/667, stem cell growth factor project, primary screen (AID 1064); details: higher = more signal;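 further: measures binding of the biotinylated anti-FSTL3 antibody to printed compounds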
[2] = binders from COS7 lysate, DM2A8 probe, primary screen, torsin A project, cell lysate, small-molecule microarray, fluorescence 635/667 (AID 1065); details: higher = more signal, COS7 lysate expressing mutant human TOR1A
[3] = small molecules captured by biotinylated probe aFGF2 – biochemical, small-molecule microarray, fluorescence 635/667, stem cell growth factor project, primary screen (AID 1067); details: higher = more signal;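 further: measures binding of biotinylated aFGF2 protein to printed compounds on slides; z-score merges feature fluorescence and signal-to-noise across triplicate slides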
[4] = small molecules captured by biotinylated probe aFGF10 – biochemical, small-molecule microarray, fluorescence 635/667, stem cell growth factor project, primary screen (AID 1071); details: higher = more signal;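 further: score merges 667 nm spot intensity and signal to noise from triplicate slides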
[5] = biological target: Neurogenic locus notch homolog protein 2 (Homo sapiens) (UniProt Q04721); experiment: small molecules binding Notch2 protein – biochemical, small-molecule microarray, 635 nm fluorescence, stem cell growth factors, primary screen (AID 1073); details: higher = more signal
Sequence of Neurogenic locus notch homolog protein 2 (Homo sapiens) (Q04721 whole entry, looked up, canonical isoform): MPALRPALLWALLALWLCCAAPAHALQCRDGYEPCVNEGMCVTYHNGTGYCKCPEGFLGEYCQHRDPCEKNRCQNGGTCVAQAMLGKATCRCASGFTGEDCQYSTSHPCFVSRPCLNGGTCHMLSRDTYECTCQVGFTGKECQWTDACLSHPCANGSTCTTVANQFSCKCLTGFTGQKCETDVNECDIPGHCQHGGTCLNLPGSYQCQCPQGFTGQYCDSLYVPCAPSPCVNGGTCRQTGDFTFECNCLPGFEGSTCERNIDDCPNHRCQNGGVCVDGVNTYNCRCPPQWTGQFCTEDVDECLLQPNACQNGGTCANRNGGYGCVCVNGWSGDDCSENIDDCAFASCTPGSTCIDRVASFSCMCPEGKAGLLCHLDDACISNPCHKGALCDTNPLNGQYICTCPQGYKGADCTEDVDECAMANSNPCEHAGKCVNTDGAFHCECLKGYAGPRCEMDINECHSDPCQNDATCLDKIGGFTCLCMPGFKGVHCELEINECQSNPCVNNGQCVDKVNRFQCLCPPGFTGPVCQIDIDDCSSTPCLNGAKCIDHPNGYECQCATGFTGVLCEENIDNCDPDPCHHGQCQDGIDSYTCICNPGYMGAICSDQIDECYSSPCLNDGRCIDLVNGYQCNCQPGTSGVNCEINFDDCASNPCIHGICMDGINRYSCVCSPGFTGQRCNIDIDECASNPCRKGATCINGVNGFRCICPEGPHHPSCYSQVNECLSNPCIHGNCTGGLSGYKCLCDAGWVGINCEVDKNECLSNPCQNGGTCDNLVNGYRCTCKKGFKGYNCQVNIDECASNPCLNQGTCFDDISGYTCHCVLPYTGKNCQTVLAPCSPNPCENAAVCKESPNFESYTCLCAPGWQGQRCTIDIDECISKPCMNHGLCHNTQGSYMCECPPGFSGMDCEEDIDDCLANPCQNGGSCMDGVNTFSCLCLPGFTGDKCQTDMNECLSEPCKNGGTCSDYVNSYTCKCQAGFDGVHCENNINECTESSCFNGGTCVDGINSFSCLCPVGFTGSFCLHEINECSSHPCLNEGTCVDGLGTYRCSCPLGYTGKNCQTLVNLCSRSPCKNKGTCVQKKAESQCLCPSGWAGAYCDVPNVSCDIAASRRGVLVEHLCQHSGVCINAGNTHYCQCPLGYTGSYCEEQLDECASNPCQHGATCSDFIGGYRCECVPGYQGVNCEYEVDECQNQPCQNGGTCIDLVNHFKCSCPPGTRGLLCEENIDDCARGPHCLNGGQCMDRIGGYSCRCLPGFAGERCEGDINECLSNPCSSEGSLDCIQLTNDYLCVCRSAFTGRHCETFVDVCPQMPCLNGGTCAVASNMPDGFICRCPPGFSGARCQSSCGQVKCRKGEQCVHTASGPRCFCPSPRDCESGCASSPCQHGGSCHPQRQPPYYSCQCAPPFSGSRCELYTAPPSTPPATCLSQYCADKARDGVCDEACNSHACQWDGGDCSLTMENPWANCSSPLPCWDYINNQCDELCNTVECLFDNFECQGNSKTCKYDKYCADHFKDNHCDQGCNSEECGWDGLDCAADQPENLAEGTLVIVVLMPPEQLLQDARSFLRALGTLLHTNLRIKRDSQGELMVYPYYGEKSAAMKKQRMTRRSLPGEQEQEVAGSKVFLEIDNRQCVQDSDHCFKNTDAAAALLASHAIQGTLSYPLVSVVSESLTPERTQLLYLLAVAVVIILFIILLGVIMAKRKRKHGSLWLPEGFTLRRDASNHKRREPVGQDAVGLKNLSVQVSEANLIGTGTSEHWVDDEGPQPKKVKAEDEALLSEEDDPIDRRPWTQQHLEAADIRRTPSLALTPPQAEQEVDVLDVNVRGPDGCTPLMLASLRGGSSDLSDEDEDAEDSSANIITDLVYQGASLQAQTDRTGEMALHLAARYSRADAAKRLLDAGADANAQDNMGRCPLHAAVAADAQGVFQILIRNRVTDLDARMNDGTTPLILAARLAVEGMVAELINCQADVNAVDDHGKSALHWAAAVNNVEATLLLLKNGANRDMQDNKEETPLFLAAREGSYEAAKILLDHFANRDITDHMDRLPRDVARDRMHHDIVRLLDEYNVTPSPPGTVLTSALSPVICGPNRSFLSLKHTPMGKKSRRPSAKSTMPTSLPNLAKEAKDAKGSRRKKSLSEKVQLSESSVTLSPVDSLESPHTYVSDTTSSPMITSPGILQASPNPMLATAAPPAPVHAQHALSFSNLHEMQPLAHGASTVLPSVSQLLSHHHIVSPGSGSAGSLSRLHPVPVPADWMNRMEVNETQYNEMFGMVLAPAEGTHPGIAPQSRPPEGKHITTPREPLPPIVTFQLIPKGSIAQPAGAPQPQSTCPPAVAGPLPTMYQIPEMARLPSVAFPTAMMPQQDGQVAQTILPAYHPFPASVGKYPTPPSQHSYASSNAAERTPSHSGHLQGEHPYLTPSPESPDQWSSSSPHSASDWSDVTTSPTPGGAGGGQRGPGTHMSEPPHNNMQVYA

[6] = biological target: Pro-neuregulin-1, membrane-bound isoform (Homo sapiens) (UniProt Q02297); experiment: small molecules binding neuregulin-1 protein – biochemical, small-molecule microarray, fluorescence 635/667, psychiatric disease protein project, primary screen (AID 1075); details: NRG1 binding, 635 nm fluorescence, higher = more signal;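 further: score combines 667 nm spot fluorescence with signal to noise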
Sequence of Pro-neuregulin-1, membrane-bound isoform (Homo sapiens) (Q02297 whole entry, looked up, the tested form may be a part, canonical isoform): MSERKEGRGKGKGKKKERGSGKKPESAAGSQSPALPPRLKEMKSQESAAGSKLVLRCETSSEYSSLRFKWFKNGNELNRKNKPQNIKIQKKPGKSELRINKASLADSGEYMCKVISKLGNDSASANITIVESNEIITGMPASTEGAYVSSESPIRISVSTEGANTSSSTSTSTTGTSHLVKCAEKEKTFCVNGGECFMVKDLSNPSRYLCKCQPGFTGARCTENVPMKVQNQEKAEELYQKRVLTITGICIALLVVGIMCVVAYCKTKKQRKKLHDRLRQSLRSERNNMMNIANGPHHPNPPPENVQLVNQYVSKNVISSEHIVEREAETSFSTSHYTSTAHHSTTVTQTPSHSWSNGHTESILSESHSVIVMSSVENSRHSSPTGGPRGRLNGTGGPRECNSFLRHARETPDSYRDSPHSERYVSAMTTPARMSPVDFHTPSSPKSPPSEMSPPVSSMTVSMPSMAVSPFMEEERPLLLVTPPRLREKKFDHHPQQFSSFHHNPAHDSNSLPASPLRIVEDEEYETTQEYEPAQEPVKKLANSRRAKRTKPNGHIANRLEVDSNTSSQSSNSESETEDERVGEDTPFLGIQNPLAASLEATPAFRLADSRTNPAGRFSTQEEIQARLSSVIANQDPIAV

[7] = test system: Neuregulin-1 EGF-like domain; experiment: small molecules binding NRG1 EGF domain – biochemical, small-molecule microarray, 635 nm fluorescence, primary screen (AID 1081); details: higher = more signal;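 further: binding of the protein to compounds printed on small-molecule microarray slides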
[8] = FRG1 expression reporter modulators in myotubes – cell-based, C2C12 myotubes, firefly/Renilla luciferase, luminescence, FRG1 inhibition for FSHD, primary screen (AID 1084); details: FRG1 promoter luciferase, higher = more signal, called active from +8 up or from −8 down
[9] = small molecules captured by biotinylated probe aFST – biochemical, small-molecule microarray, fluorescence 635/667, stem cell growth factor project, primary screen (AID 1086); details: higher = more signal;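 further: score merges 667 nm fluorescence with signal-to-noise of each printed compound spot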
[10] = binders of probe aHhip on microarray, primary screen, stem cell growth factor project, biochemical, small-molecule microarray, fluorescence 635/667 (AID 1087); details: higher = more signal;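 further: score merges spot fluorescence at 667nm with spot signal to noise ratio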

## C=C(/C(=C/C[C@H](OC(C)=O)c1ccc(CO)o1)c1cnc2ccccc2c1)C(C)C
[1]
  composite z-score: -0.519
[2]
  composite z-score: 1.01
[3]
  composite z-score: 0.0122
[4]
  composite z-score: 1.01
[5]
  composite z-score: 1.5
[6]
  composite z-score: 1.68
[7]
  composite z-score: 1.04
[8]
  z-score: 0.938 (inactive)
[9]
  composite z-score: 0.846
[10]
  composite z-score: -0.0296

## [N-]=[N+]=Nc1ccccc1C[C@]1(C(=O)O)COC(c2ccc(OCCCO)cc2)=N1
[1]
  composite z-score: 0.326
[2]
  composite z-score: -1.1
[3]
  composite z-score: -0.11
[4]
  composite z-score: 0.518
[5]
  composite z-score: 0.194
[6]
  composite z-score: 0.614
[7]
  composite z-score: 1.19
[8]
  z-score: 5.78 (inactive)
[9]
  composite z-score: 0.205
[10]
  composite z-score: 0.419

## COc1ccc([Si](C)(C)[C@@H]2[C@@H](CCO)O[C@]3(C(=O)N(Cc4ccccc4)c4ccc(N5CCOC5=O)cc43)[C@H]2C)cc1
[1]
  composite z-score: -0.142
[2]
  composite z-score: 0.682
[3]
  composite z-score: -0.0346
[4]
  composite z-score: 0.65
[5]
  composite z-score: 0.545
[6]
  composite z-score: 0.69
[7]
  composite z-score: 0.951
[8]
  z-score: -4.48 (inactive)
[9]
  composite z-score: 0.152
[10]
  composite z-score: -0.226

## C=CC[C@]1(C(=O)N2CCOCC2)COC(c2ccc(OCCCO)cc2)=N1
[1]
  composite z-score: 0.0944
[2]
  composite z-score: 1.47
[3]
  composite z-score: 0.075
[4]
  composite z-score: -0.151
[5]
  composite z-score: 0.0759
[6]
  composite z-score: 1.52
[7]
  composite z-score: 1.39
[8]
  z-score: 0.683 (inactive)
[9]
  composite z-score: 0.219
[10]
  composite z-score: -0.249

## CO[C@H]1O[C@H](CO)[C@@H](OC(=O)Nc2ccccc2)[C@H](OC(=O)c2cc3ccccc3[nH]2)[C@H]1OC(=O)c1cc2ccccc2[nH]1
[1]
  composite z-score: 0.731
[2]
  composite z-score: 0.0889
[3]
  composite z-score: 0.0336
[4]
  composite z-score: 0.886
[5]
  composite z-score: 0.518
[6]
  composite z-score: 1.18
[7]
  composite z-score: 0.495
[8]
  z-score: -0.542 (inactive)
[9]
  composite z-score: 0.219
[10]
  composite z-score: -0.0994

## [N-]=[N+]=Nc1ccccc1C[C@]1(C(=O)NCCN2CCOCC2)COC(c2ccc(OCCCO)cc2)=N1
[1]
  composite z-score: 0.295
[2]
  composite z-score: 1.26
[3]
  composite z-score: -0.27
[4]
  composite z-score: -0.0786
[5]
  composite z-score: 0.722
[6]
  composite z-score: 1.55
[7]
  composite z-score: 1.39
[8]
  z-score: 0.706 (inactive)
[9]
  composite z-score: 0.143
[10]
  composite z-score: -0.0994

## O=c1cccc(-c2ccc([N+](=O)[O-])cc2)o1
[1]
  composite z-score: -0.164
[2]
  composite z-score: -0.0642
[3]
  composite z-score: 0.0008
[4]
  composite z-score: 0.287
[5]
  composite z-score: 0.698
[6]
  composite z-score: -0.283
[7]
  composite z-score: 0.348
[8]
  z-score: -0.0029 (inactive)
[9]
  composite z-score: -0.192
[10]
  composite z-score: -0.0263

## C=C[C@@H](CO)N(Cc1ccc(OC)cc1)S(=O)(=O)c1ccc(Br)cc1
[1]
  composite z-score: -0.142
[2]
  composite z-score: 0.368
[3]
  composite z-score: -0.13
[4]
  composite z-score: 0.332
[5]
  composite z-score: -0.185
[6]
  composite z-score: 0.0749
[7]
  composite z-score: 0.996
[8]
  z-score: -4.18 (inactive)
[9]
  composite z-score: -0.446
[10]
  composite z-score: -0.134

## Cc1cc(C)c(C(O)C2C=CC3C(=O)N(c4ccccc4)C(=O)C3N2Nc2ccccc2F)c(C)c1 (stereo not given)
[1]
  composite z-score: -0.0327
[2]
  composite z-score: -0.437
[3]
  composite z-score: -0.01
[4]
  composite z-score: -0.0495
[5]
  composite z-score: 0.565
[6]
  composite z-score: 1.07
[7]
  composite z-score: 1.09
[8]
  z-score: 0.717 (inactive)
[9]
  composite z-score: 0.439
[10]
  composite z-score: 0.0854

## CC(C)C[C@@H]1NC(=O)[C@@H]2C[C@H](C(=O)NCCCCCCN)[C@H](c3cccc(OCCO)c3)N2C1=O
[1]
  composite z-score: 0.0713
[2]
  composite z-score: -0.262
[3]
  composite z-score: 0.107
[4]
  composite z-score: 0.655
[5]
  composite z-score: 0.928
[6]
  composite z-score: 1.98
[7]
  composite z-score: 1.44
[8]
  z-score: 1.32 (inactive)
[9]
  composite z-score: 0.819
[10]
  composite z-score: -0.121

## Cc1ccc(S[C@]2(C(=O)NC(C)C)CC(=O)N(Cc3cc(C(F)(F)F)cc(C(F)(F)F)c3)[C@@H]2c2ccc(CO)cc2)cc1
[1]
  composite z-score: 0.0795
[2]
  composite z-score: -0.662
[3]
  composite z-score: -0.145
[4]
  composite z-score: -0.898
[5]
  composite z-score: -1.08
[6]
  composite z-score: 0.624
[7]
  composite z-score: 0.644
[8]
  z-score: 0.237 (inactive)
[9]
  composite z-score: -0.803
[10]
  composite z-score: -0.236

## O=C(C1N=C(c2ccc(OCCCO)cc2)N(c2ccccc2)O1)N1CCCCC1 (stereo not given)
[1]
  composite z-score: 0.819
[2]
  composite z-score: 1.49
[3]
  composite z-score: 0.182
[4]
  composite z-score: 0.938
[5]
  composite z-score: 1.05
[6]
  composite z-score: 1.99
[7]
  composite z-score: 1.36
[8]
  z-score: 2.39 (inactive)
[9]
  composite z-score: 1.13
[10]
  composite z-score: -0.0952

## O=C(NCCN1CCOCC1)[C@@H]1c2ccccc2C(=O)N(C2Cc3ccccc3C2)[C@H]1c1ccc(CO)cc1
[1]
  composite z-score: 0.704
[2]
  composite z-score: 0.0352
[3]
  composite z-score: -0.163
[4]
  composite z-score: -0.465
[5]
  composite z-score: -0.168
[6]
  composite z-score: 0.855
[7]
  composite z-score: 1.25
[8]
  z-score: -1.39 (inactive)
[9]
  composite z-score: -0.768
[10]
  composite z-score: -0.173

## C=CC[C@@]1(C(=O)NCCCOC)N=C(c2ccc(OCCCO)cc2)O[C@@H]1c1ccccc1N=[N+]=[N-]
[1]
  composite z-score: 0.165
[2]
  composite z-score: 0.252
[3]
  composite z-score: 0.0442
[4]
  composite z-score: 0.469
[5]
  composite z-score: 0.798
[6]
  composite z-score: 1.67
[7]
  composite z-score: 1.21
[8]
  z-score: 2.26 (inactive)
[9]
  composite z-score: 1.06
[10]
  composite z-score: -0.0645

## C=CCC(OC(C)=O)[C@@H]1[C@@H](N(Cc2cccc3ccccc23)C(=O)Cc2ccc(OC)cc2)c2cc(OCCCO)ccc2N1C(=O)c1ccc(-c2ccccc2)cc1 (stereo not given in full)
[1]
  composite z-score: 0.112
[2]
  composite z-score: 0.0969
[3]
  composite z-score: -0.112
[4]
  composite z-score: -0.153
[5]
  composite z-score: -0.0051
[6]
  composite z-score: 0.497
[7]
  composite z-score: -0.359
[8]
  z-score: -1.39 (inactive)
[9]
  composite z-score: 0.428
[10]
  composite z-score: -0.201

## CS(=O)(=O)CCOC(=O)C1=CC(c2ccc(CO)cc2)=CC(C2CC2)N(Cc2sc3ccccc3c2Cl)C=C1C(=O)OCCS(C)(=O)=O (stereo not given)
[1]
  composite z-score: -0.0385
[2]
  composite z-score: 0.569
[3]
  composite z-score: -0.0746
[4]
  composite z-score: 0.165
[5]
  composite z-score: 0.87
[6]
  composite z-score: 1.77
[7]
  composite z-score: 0.962
[8]
  z-score: -1.06 (inactive)
[9]
  composite z-score: 0.223
[10]
  composite z-score: 0.316

## CCCC=C(CCC)[C@@H](NS(=O)(=O)c1ccc(C(F)(F)F)cc1)c1ccccc1
[1]
  composite z-score: -0.0179
[2]
  composite z-score: -0.0296
[3]
  composite z-score: 0.143
[4]
  composite z-score: -0.0601
[5]
  composite z-score: 0.0998
[6]
  composite z-score: -0.152
[7]
  composite z-score: 0.428
[8]
  z-score: 1.75 (inactive)
[9]
  composite z-score: 0.302
[10]
  composite z-score: 0.37

## CN(C)C(=O)[C@@]1(Cc2ccccc2CN=[N+]=[N-])N=C(c2ccc(OCCCO)cc2)O[C@H]1c1ccccc1N=[N+]=[N-]
[1]
  composite z-score: 0.388
[2]
  composite z-score: 0.021
[3]
  composite z-score: 0.0362
[4]
  composite z-score: 1.2
[5]
  composite z-score: 1.55
[6]
  composite z-score: 1.88
[7]
  composite z-score: 1.25
[8]
  z-score: -1.34 (inactive)
[9]
  composite z-score: 1.44
[10]
  composite z-score: 0.0071
